Source: PubChem
Rows were chosen to be rich in hits. Some 8.6% of all compounds tested hit in one or more screens of this group.
MARV entry inh = inhibitors of Marburg virus binding or entry into cells; Marburg virus pseudotype entry/binding inhibition, cell-based; Potency, µM (doses to about 49.2 µM), actives largely listed as inhibitors; 18,000 tested, 6.5% active
Lassa entry = inhibitors of Lassa virus binding or entry into cells; Lassa virus pseudotyped entry inhibition, cell-based qHTS; Potency, µM (highest dose often 49.2 µM), usual class: inhibitors; 18,000 tested, 4.1% active
A number is an active result; ! = not active in a repeat; [ ] = dose if it differs, or a comment. Calls follow the shape of the full dose curve; tested in HEK293 cells.

CCCCC/C=C\C/C=C\C/C=C\C/C=C\CCCC(=O)O[C@H](COCCCCCCCCCCCCCCCC)COP(=O)([O-])OCC[N+](C)(C)C was read as MARV entry inh inactive and Lassa entry inactive.
N[C@@H](Cc1ccc(O)c(O)c1)C(=O)O was read as MARV entry inh 7.9µM! and Lassa entry inconclusive.
`CCC(O)CNC(=O)c1cnn(-c2ncc3c(n2)-c2ccc(OC)cc2CC3)c1C1CC1` (centres undefined) gave MARV entry inh inactive and Lassa entry inactive.
COc1cc(OC)c2ccc(=O)oc2c1C(CCN1CCOCC1)c1ccc(N(C)C)cc1 (centres undefined) was read as MARV entry inh inactive and Lassa entry inactive.
`Cc1c(C(=O)N(C)C(C)C)sc2ncnc(NCCCN3CCOCC3)c12` gave MARV entry inh inconclusive and Lassa entry inactive.
`CCCCc1nc2c(c3c1C[C@H](C)OC3)CN(C(=O)c1cccnc1)CC2` gave MARV entry inh inconclusive and Lassa entry inactive[8.59 µM].
CCOC(=O)c1ccc(OC(=O)CCCCCN=C(N)N)cc1 was read as MARV entry inh inactive and Lassa entry inactive.
`COc1ccc(-c2cccc([C@H]3[C@@H]4C=CC[C@@H](C)[C@@H]4C(=O)N3Cc3ccccc3)c2)cc1` gave MARV entry inh inactive and Lassa entry inconclusive.
`CCCCCCCCCCCCOS(=O)(=O)O` gave MARV entry inh inactive and Lassa entry inactive.
`C[C@@H]1C[C@@H]([C@H](O)CC2CC(=O)NC(=O)C2)C(=O)[C@@H](C)C1` gave MARV entry inh 3.16µM and Lassa entry 2.82µM.
Screening C=C1C(=O)OC2C1CC/C(C)=C/CCC1(C)OC21 (centres undefined) returned MARV entry inh inconclusive and Lassa entry 11µM.
For CN(C)c1ccc(-c2ccc3ncnc(N4CCNCC4)c3c2)cc1 the results were MARV entry inh inactive and Lassa entry inactive.
For CNc1ccnc(-c2ccccc2CN(C)C)n1 the results were MARV entry inh inactive and Lassa entry inactive.
`Nc1c2ccccc2nc2ccccc12` (tested in a mixture with another compound) gave MARV entry inh 7.08µM and Lassa entry inactive.
For CCC(C)CN1C(=O)NC(c2ccccc2)C(C(=O)OC)=C1C (centres undefined) the results were MARV entry inh inactive[8.59 µM].
For O=C(c1ccccc1)[C@@H]1O[C@H]1c1ccc(-c2ccccc2)cc1 the results were MARV entry inh inactive and Lassa entry inconclusive.
For c1ccc2ccccc2c1 the results were MARV entry inh inactive and Lassa entry inactive.
Screening COc1ccccc1C1CC(=O)Oc2cc(O)ccc21 (centres undefined) returned MARV entry inh inactive and Lassa entry inactive.
For CCN(CC)CCC[C@H](C)Nc1ccnc2cc(Cl)ccc12 the results were MARV entry inh inactive and Lassa entry inactive.
`NC(=O)NCCC[C@H](N)C(=O)O` gave MARV entry inh inactive and Lassa entry inactive.
For Cc1ccc(S(=O)(=O)N2CCC(=O)N([C@H](COCc3cccc(C(F)(F)F)c3)C(C)C)CC2)cc1 the results were MARV entry inh inconclusive and Lassa entry inactive.
N[C@H](Cc1ccc(O)cc1)C(=O)O was read as MARV entry inh inactive and Lassa entry inactive.
Screening OC[C@H]1O[C@@H](n2cnc3c(=S)nc[nH]c32)[C@H](O)[C@@H]1O returned MARV entry inh 7.9µM and Lassa entry 6.3µM.
CC(C)NC[C@@H](O)COc1cccc2[nH]ccc12 was read as MARV entry inh inactive and Lassa entry inactive.
`CCCCC/C=C\C/C=C\C/C=C\C/C=C\CCCC(=O)N(Cc1ccc(O)c(Cl)c1)Cc1ccc(O)c(Cl)c1` gave MARV entry inh inconclusive and Lassa entry 0.079µM.
`N[C@H](C(=O)O)[C@@H](O)c1ccc(O)c(O)c1` gave MARV entry inh 1.3µM and Lassa entry inconclusive.
`CNCCCCCCCCSc1nc(C(C)C)ccc1C(=O)c1cccs1` gave MARV entry inh 5.62µM and Lassa entry inconclusive.
For CN(C)C=Nc1c(I)cc(I)c(CCC(=O)O)c1I the results were MARV entry inh inactive and Lassa entry inactive.
`CN(Cc1ccc(C(C)(C)C)cc1)Cc1cccc2ccccc12` gave MARV entry inh inactive and Lassa entry inconclusive.
For COc1cc(OC)c2c(-c3cccc(-c4ccc(N(C)C)cc4)c3)cc(=O)oc2c1 the results were MARV entry inh 3.55µM and Lassa entry inconclusive.
Nc1ccc(O)c([N+](=O)[O-])c1 was read as MARV entry inh inactive and Lassa entry inactive.
